Assay results: PMC4336329 (PLoS ONE, 2015)
Among all 310,000 compounds or so, about 14,000 (4.5%) showed an effect of 50% or more. The effect is printed as a negative number. The entries come from a sample that favours strong results as a whole.

Molecular target: human ether-à-go-go-related gene (hERG) potassium channel (human, UniProt Q12809)
Experiment: primary screen, population patch clamp on CHO cells stably expressing hERG; higher = less effect of the substance
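Note: peak tail current of the secondary pulse compared with the same well before compound.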

Chain of human ether-à-go-go-related gene (hERG) potassium channel (Q12809 whole entry, looked up): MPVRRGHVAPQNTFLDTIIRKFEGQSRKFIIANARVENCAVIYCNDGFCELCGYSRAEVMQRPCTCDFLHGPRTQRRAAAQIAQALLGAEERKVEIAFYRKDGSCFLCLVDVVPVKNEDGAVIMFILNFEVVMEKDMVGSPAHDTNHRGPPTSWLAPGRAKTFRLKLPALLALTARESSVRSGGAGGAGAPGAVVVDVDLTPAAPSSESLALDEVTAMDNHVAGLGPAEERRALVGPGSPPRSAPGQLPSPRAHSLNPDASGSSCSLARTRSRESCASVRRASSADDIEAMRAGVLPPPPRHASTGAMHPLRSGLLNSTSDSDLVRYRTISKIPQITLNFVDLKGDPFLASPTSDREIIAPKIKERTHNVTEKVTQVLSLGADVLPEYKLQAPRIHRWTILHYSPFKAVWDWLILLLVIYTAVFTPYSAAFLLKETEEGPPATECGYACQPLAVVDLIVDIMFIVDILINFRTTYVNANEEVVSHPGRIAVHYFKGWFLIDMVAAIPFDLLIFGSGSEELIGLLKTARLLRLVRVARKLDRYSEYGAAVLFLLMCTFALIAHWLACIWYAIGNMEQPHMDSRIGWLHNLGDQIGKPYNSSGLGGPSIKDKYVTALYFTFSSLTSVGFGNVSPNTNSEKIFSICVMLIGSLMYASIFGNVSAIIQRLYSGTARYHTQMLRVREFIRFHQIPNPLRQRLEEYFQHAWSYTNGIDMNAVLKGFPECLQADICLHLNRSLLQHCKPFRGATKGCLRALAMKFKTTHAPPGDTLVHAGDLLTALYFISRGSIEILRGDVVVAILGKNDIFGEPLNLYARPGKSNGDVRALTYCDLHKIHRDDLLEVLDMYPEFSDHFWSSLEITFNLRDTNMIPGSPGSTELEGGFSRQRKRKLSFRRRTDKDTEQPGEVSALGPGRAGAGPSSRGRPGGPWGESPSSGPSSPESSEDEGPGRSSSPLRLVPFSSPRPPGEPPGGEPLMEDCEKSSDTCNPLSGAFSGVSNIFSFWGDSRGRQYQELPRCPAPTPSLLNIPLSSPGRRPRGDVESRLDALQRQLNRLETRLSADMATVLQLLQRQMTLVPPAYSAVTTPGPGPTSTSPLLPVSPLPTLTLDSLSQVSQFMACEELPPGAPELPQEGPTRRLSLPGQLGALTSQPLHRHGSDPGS

Compound	hERG current change (%, negative = inhibition) at 10uM [%]
CCCN(CC(=O)Nc1ccccc1C)C(=O)CSc1ccccc1C	7.42
COc1cccc(-c2cn(-c3cccc(C(F)(F)F)c3)c(=S)[nH]2)c1	20.4
Cc1c(C)[n+](=O)c(-c2ccc(Br)cc2)c(C)n1[O-]	13.1
COc1ccc(S(=O)(=O)N2CC(C)OC(C)C2)cc1C(=O)N1CCCCC1 (centres unmarked)	6.93
Cc1ccc(N(CC(=O)NC2CCCC2)C(=O)CCC(=O)Nc2nc(C)cs2)cc1	-11.9
NS(=O)(=O)c1ccc(CNC(=S)NCc2ccc(F)cc2)cc1	9.61
O=[N+]([O-])c1ccc(S(=O)(=O)N2CCN(c3ccnc4cc(Cl)ccc34)CC2)cc1	-73.5
COc1ccc(CNC(=O)COc2ccc(S(=O)(=O)N3CCCCC3)cc2)cc1	6.5
CC(=O)N[C@@H](C)c1nc2ccccc2n1CCCN1CCN(c2nc(-c3ccc(C)cc3)cs2)CC1	-56.2
COc1ccccc1N(CC1CO1)S(=O)(=O)c1ccc(C)cc1 (centres unmarked)	18.9
CCC(C)(C)NC(=O)CN(Cc1ccccc1Cl)C(=O)CCC(=O)Nc1cc(C)ccn1	-4.7
O=C(Nc1ccc(S(=O)(=O)NCc2ccco2)cc1)c1ccc2ccccc2n1	-0.235
COC(=O)CC1(CC(=O)OC)C(=O)NC(=O)NC1=O	7.37
O=C(NCc1ccc(Cl)cc1)C1CCN(S(=O)(=O)c2cc([N+](=O)[O-])ccc2Cl)CC1	-59
CC(NS(=O)(=O)c1ccc(OCC(=O)Nc2cccc([N+](=O)[O-])c2)cc1)c1ccccc1 (centres unmarked)	3.21
COC(=O)c1ccc(NC(=S)N2CCN(C(=O)c3ccco3)CC2)cc1	-4.94
CN(CC(=O)O/N=C(\N)c1ccc([N+](=O)[O-])cc1)S(=O)(=O)c1ccc2ccccc2c1	-12.6
Clc1cccc(-c2nc(NCCCN3CCOCC3)c3ccccc3n2)c1	-10.1
OCCC1CCCCN1CC(O)COCc1ccc(Cl)cc1 (centres unmarked)	-7.29
Cc1ccc(C2NC(=O)NC3=C2CCc2ccccc23)cc1 (centres unmarked)	2.59
CC(CN1CCOCC1)OC(=O)/C=C/c1ccccc1.Cl (centres unmarked)	10.1
S=c1[nH]cc(-c2ccccc2)n1-c1ccccc1Cl	9.61

Compound	hERG current change (%, negative = inhibition) at 10uM [%]
Cc1ccc(NCc2nnc(SCC(=O)Nc3ccccc3)n2CC2CCCO2)c(C)c1 (centres unmarked)	-0.0882
O=C(O)Cc1ccc(NC(=O)C2CC=CCC2C(=O)O)cc1 (centres unmarked)	23.7
CCCCOC(=O)c1ccc(NC(=O)C(=O)NCCN(CC)CC)cc1	-73.2
Cc1nc(NCCCn2ccnc2)c2oc3ccccc3c2n1.Cl	-69.8
O=C(NC1CCN(Cc2ccc3ccccc3c2)CC1)c1ccccc1	-66.3
CCOC(=O)C1(CC2CC2)CCN(Cc2ccc(OC)cc2F)CC1	-73.5
CCn1nnnc1SCC(=O)N1CCN(c2ccccc2)CC1	-10.4
COc1ccc(C/C(C)=N/NC(=O)c2cc(C)oc2C)cc1	4.56
CCCOc1ccc(C(=O)C(CN2CCCC2)c2ccccc2)cc1.Cl (centres unmarked)	-65.8
Cc1c(C(=O)Nc2ccc3oc(-c4cccnc4)nc3c2)oc2ccccc12	-16.8
CCOc1cc(S(=O)(=O)NCCCn2ccnc2)ccc1Cl	-64
Cc1ccccc1NC(=S)N(CCN1CCOCC1)Cc1ccccc1F	30.1
COC(=O)C1=C(C)N(CCCC(=O)O)C(=O)NC1c1cccc2ccccc12 (centres unmarked)	5.92
N#C/C(=N\Nc1ccc([N+](=O)[O-])cc1)C(=N)N1CCOCC1	-54.2
O=C(CC1SC(N2CCCCC2)=NC1=O)Nc1cccc(C(F)(F)F)c1 (centres unmarked)	12.3
Fc1ccc(C(c2nnnn2Cc2ccccc2)N2CCSCC2)cc1 (centres unmarked)	-2.85
CCN(CC)CCCNc1nc(SC)nc2sc3c(c12)CCN(C)C3	11
O=C(Nc1ccc(-c2nc3ccccc3[nH]2)cc1)c1ccco1	-18.4
COc1ccccc1/C(O)=C(\C#N)c1nc2ccccc2[nH]1	15
CC(=O)N1CCN(c2ccc([N+](=O)[O-])c(NCc3cccnc3)c2)CC1	-22.3
CCOC(=O)c1ccc(NC(=O)CCc2nc(-c3ccc(C)cc3)no2)cc1	5.14
CCCn1c(NCc2ccc(C)o2)nc2ccccc21	-24.1

Compound	hERG current change (%, negative = inhibition) at 10uM [%]
Cc1ccc(C2CC(c3ccccc3C)n3nc(N)nc3N2)cc1 (centres unmarked)	-14.6
Cc1ccccc1-c1cc(C(=O)NCC2CC2)nn1CC1CC(c2cccc([N+](=O)[O-])c2)=NO1 (centres unmarked)	-26.6
COc1ccc(C(CNC(=O)c2ccco2)N2CCCCC2)cc1 (centres unmarked)	-5.74
CCC(CC)C(=O)N1N=C(c2ccc(NS(C)(=O)=O)cc2)CC1c1ccc(C)cc1 (centres unmarked)	-7.85
CC(Nc1ccccc1CO)C(=O)Nc1cccc(Cl)c1Cl (centres unmarked)	5.35
COc1cc(NC(=O)c2cccnc2)c(Cl)cc1NC(=O)c1ccc(Cl)cc1	-0.00342
O=C1SCCc2c1n(Cc1ccccc1)c1ccccc21	2.89
O=C(CCC(=O)c1ccccc1)NCc1cccc(C(F)(F)F)c1	4.89
CCNC(=O)c1cc2c(=O)n3cccc(C)c3nc2n(Cc2ccc(C)cc2)c1=N	-88
COc1cc(-c2[nH]ncc2CN2CCN(Cc3cccs3)CC2)cc(OC)c1OC	-50.3
CC1CCCN(c2ccc(F)cc2N)C1.Cl (centres unmarked)	11.2
O=C(N/N=C\c1ccc(O)c([N+](=O)[O-])c1)C1COc2ccccc2O1 (centres unmarked)	-4.56
COc1cc(OC)cc(C(=O)Nn2cc(C(=O)N3CCN(C)CC3)c3ccccc3c2=O)c1	2.72
O=C1c2ccccc2C(=O)C1c1ccc2ccccc2n1	-13.4
COc1ccc(C(OCC(O)CNCCc2ccc(S(N)(=O)=O)cc2)c2ccc(OC)cc2)cc1 (centres unmarked)	-43.2
CC(C)NC(=O)C1CCN(C2CCN(Cc3ccc4cccc(F)c4n3)CC2)CC1	-38.6
OC1(c2ccccn2)COc2ccccc2O1 (centres unmarked)	-10.5
Cc1ccc(-n2nnnc2SCC(=O)c2c(N)n(CC(C)C)c(=O)n(C)c2=O)cc1	-69.1
COc1ccc(S(=O)(=O)N2CCCCCC2)cc1C(=O)N(C)Cc1c(F)cccc1Cl	-49.8
Cc1ccc2cc(C(c3nnnn3C3CCCC3)N(Cc3cccnc3)Cc3ccco3)c(=O)[nH]c2c1 (centres unmarked)	-77.8
Cc1cc(C)c2sc(N(CCCN(C)C)C(=O)COc3ccc(Cl)cc3)nc2c1.Cl	-1.13
N#Cc1ccc(/C=N/NC(=O)c2cccc(S(=O)(=O)N3CCOCC3)c2)cc1	13.3

Compound	hERG current change (%, negative = inhibition) at 10uM [%]
Cc1cc(C)cc(CC2CC(=O)N(c3ccc([N+](=O)[O-])cc3)C2=O)c1 (centres unmarked)	9.78
Cc1nc2ccccn2c1C(=O)NCc1ccc2c(c1)OCO2	-0.471
CC1(C)CC(=O)CC2(C1)NCC(c1ccccc1Cl)c1c2[nH]c2ccccc12.Cl (centres unmarked)	-51.4
CN(C)c1ccc(C=C2C(=O)NC(=O)NC2=O)cc1[N+](=O)[O-]	30.8
O=C(N/C(=C\c1ccccc1)C(=O)N1CCOCC1)c1ccc(Br)o1	3.18
O=C(NCCc1cccnc1)C1CCC(=O)N(CCc2cccc(F)c2)C1 (centres unmarked)	7.99
c1ccc(-c2nnsc2Sc2ccccn2)cc1	3.35
Cc1cc2c(c(=O)n1CCN(C)C)C(c1ccccc1Br)C(C#N)=C(N)O2 (centres unmarked)	-26.1
Cc1cccc(-n2ncc3c(=O)[nH]c(SCC(=O)NCCC4=CCCCC4)nc32)c1	10.9
C/C(=N\NC(=O)c1cccc(S(=O)(=O)N2CCCC2)c1)c1ccc(C)cc1	-50.4
CN(CCc1ccccc1)C1CCCN(S(=O)(=O)CC(F)(F)F)C1 (centres unmarked)	-3.61
O=C(c1ccc(Cl)c(S(=O)(=O)N2CCCCC2)c1)N1CCCC(C(F)(F)F)C1 (centres unmarked)	-31.8
Cc1cc(-c2nnc(CSc3nnc(NC(=O)c4ccc(C(C)(C)C)cc4)s3)o2)ccc1[N+](=O)[O-]	4.92
O=c1[nH][nH]c(C(F)(F)F)c1C=NCc1ccc(Cl)cc1	-1.88
N#Cc1cc2c(nc1SCC(=O)Nc1sc3c(c1C#N)CCC3)CCCC2	4.92
Cc1csc(=O)n1CC(=O)OC(C)C(=O)Nc1ccc(F)c(F)c1F (centres unmarked)	-4.29
O=C1C2ON(c3ccccc3)C(c3cccnc3)C2C(=O)N1c1ccc(Cl)c(Cl)c1 (centres unmarked)	10.5
CCN(CC(=O)NCc1ccc(F)cc1)C(=O)c1ccc2c(c1)OCO2	-5.66
CCCc1cc(=O)oc2cc(C)cc(OCc3nn[nH]n3)c12	13
CN1CCN(C(=O)/C(=C/c2cn(S(=O)(=O)N(C)C)c3ccccc23)NC(=O)c2ccccc2Cl)CC1	20.2
